In PubChem BioAssay (NCATS):
Results filed as inconclusive are left out. Values without a mark were called inactive. Activity calls are given as the source filed them. Calls come from the whole dose curve; as a rule, active = well fitted inhibition curve with a large enough effect; inconclusive = small, poorly fitted or top-dose-only effect; inactive = no such curve, though single readings can be large or run the other way.

Assay: qHTS assay for measurement of the activity of small molecule inhibitors on Zika virus induced Caspase-3 activity in human iPSC derived neural progenitor cells (hNPCs) (AID 1224857); note: nearly all actives have a fitted effect of over 65% in size; for activity change, negative = inhibition: % of control where 0% means no effect
Settings: hNPCs ZIKV-induced caspase-3/7, Caspase-Glo luminescence, 6 h; series mostly up to 45.7 µM; activity change, negative = inhibition: at the top concentration
Procedure, shortened: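 After overnight (16–20 h) culture at 350 cells/well, hNPCs get compound, then ZIKV 2 FFU/cell one hour later. Six hours on, Caspase-Glo 3/7 is added and luminescence measured.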
Potency is the fitted concentration of half-maximal effect.

SMILES	activity change, negative = inhibition [%]	Potency
N[C@H](CCCP(=O)(O)O)C(=O)O	4.55	–
Nc1nc(OCC2CCCCC2)c2[nH]cnc2n1	-0.371	–
Brc1cc2c(cc1[C@H]1Nc3ccccc3[C@H]3C=CC[C@H]31)OCO2	24	–
CC(C)(C)NCC(O)COc1nsnc1N1CCOCC1 (stereo unspecified)	-16.7	–
O=C(Nc1ccncc1)c1cc([N+](=O)[O-])ccc1Cl	8.36	–
S=c1[nH]c(-c2ccccc2)cn1-c1ccccc1	-17.1	–
Fc1ccc2[nH]c(CN3CCN(c4ccccn4)CC3)cc2c1	-12.5	–
C=C/C(C)=C/[C@@]1(C)SC(=O)C(C)=C1O	11.9	–
COc1ccccc1CN[C@@H]1CCCN[C@@H]1c1ccccc1	11.7	–
CNc1ncnc2c1ncn2[C@@H]1O[C@H](CO)C(O)[C@H]1O (stereo partly specified)	-6.29	–
O=c1[nH]c2cc([N+](=O)[O-])c([N+](=O)[O-])cc2[nH]c1=O	4.93	–
CNC(=O)c1c(I)c(NC(=O)CCCCC(=O)Nc2c(I)c(C(=O)O)c(I)c(C(=O)NC)c2I)c(I)c(C(=O)O)c1I	-19.1	–
Oc1cc2c(cc1O)CN(C(=S)NCCc1ccc(Cl)cc1)CCC2	-8.57	–
CCC(CO)Nc1nc(NCc2ccccc2)c2ncn(C(C)C)c2n1 (stereo unspecified)	37.4	–
CC(C)NC[C@@H](O)c1ccc(O)c(O)c1	-18.8	–
O=C1NCc2c1c1c3ccccc3[nH]c1c1[nH]c3ccccc3c21	91.1	–
CN[C@H](CC(C)C)C(=O)N[C@H]1C(=O)N[C@@H](CC(N)=O)C(=O)N[C@H]2C(=O)N[C@H]3C(=O)N[C@H](C(=O)N[C@H](C(=O)O)c4cc(O)cc(O)c4-c4cc3ccc4O)[C@H](O)c3ccc(c(Cl)c3)Oc3cc2cc(c3O[C@@H]2O[C@H](CO)[C@@H](O)[C@H](O)[C@H]2O[C@H]2C[C@](C)(N)[C@H](O)[C@H](C)O2)Oc2ccc(cc2Cl)[C@H]1O	-2.38	–
O=C(c1cc(O)c(O)c([N+](=O)[O-])c1)c1ccccc1F	-9.51	–

SMILES	activity change, negative = inhibition [%]	Potency
CC(C)(NS(=O)(=O)c1ccc(Oc2ccc(F)cc2)cc1)C(=O)NO	-1.84	–
CCCC(CCC)C(=O)OC1CC2CCC(C1)[N+]2(C)C (stereo unspecified)	-13.8	–
Nc1nc2c(ncn2[C@@H]2O[C@H](CO)[C@@H](O)[C@@H]2O)c(=O)[nH]1	-17	–
C[C@@H](CN1CCC(Cc2ccccc2)CC1)[C@@H](O)c1ccc(O)cc1	14.4	–
O=C1NC(=O)/C(=C/c2ccc(-c3ccc(F)cc3O)o2)S1	–	10 µM (active)
O=C(CCc1ccncc1)NNC(=O)N1Cc2ccccc2Oc2ccc(Cl)cc21	12.9	–
C[N+](C)(C)CCOP(=O)(O)OP(=O)([O-])OC[C@H]1O[C@@H](n2ccc(N)nc2=O)[C@H](O)C1O (stereo partly specified)	3.88	–
Nc1nc(SCc2ccc([N+](=O)[O-])cc2)c2ncn([C@@H]3O[C@H](CO)C(O)[C@H]3O)c2n1 (stereo partly specified)	34.2	–
COc1ccc(C(=O)/C(Cc2cc(OC)c(OC)c(OC)c2)=C(\C(=O)O)c2ccc3c(c2)OCO3)cc1	14.3	–
Nc1nc(Nc2ccccc2)nc2c1ncn2[C@@H]1O[C@H](CO)C(O)[C@H]1O (stereo partly specified)	-17.3	–
COCCOc1cc2nc[nH]c(=O)c2cc1OCCOC	17.9	–
CCCCC#Cc1nc(NC)c2ncn([C@@H]3O[C@H](CO)[C@@H](O)C3O)c2n1 (stereo partly specified)	5.81	–
COc1cc(OC)cc(-c2cc3cnc(N)nc3nc2NC(=O)NC(C)(C)C)c1	9.4	–
Cc1ccc2c(n1)Oc1ccc(C(C)C(=O)OCC(=O)N(C)C)cc1C2 (stereo unspecified)	–	14.1 µM (active)
Cc1cn([C@H]2CC(N=[N+]=[N-])[C@@H](CO)O2)c(=O)[nH]c1=O (stereo partly specified)	-4.27	–
N=c1ccn2c(n1)O[C@H]1C(O)[C@@H](CO)O[C@H]12 (stereo partly specified)	24.2	–
CC[C@H]1OC(=O)[C@H](C)[C@@H](O[C@H]2C[C@@](C)(OC)[C@@H](O)[C@H](C)O2)[C@H](C)[C@@H](O[C@@H]2O[C@H](C)C[C@H](NC)[C@H]2O)[C@](C)(O)C[C@@H](C)CN(C)[C@H](C)[C@@H](O)[C@]1(C)O	3.6	–
O=C1NC(O)=NC1(c1ccccc1)c1ccccc1	-36.4	–
